This is an account of results in PubChem BioAssay (NCATS).

Results filed as inconclusive are left out. A number with no mark means an inactive call. Active and inactive are the calls of the source. Calls come from the whole dose curve; as a rule, active = well fitted inhibition curve with a large enough effect; inconclusive = small, poorly fitted or top-dose-only effect; inactive = flat fitted curve, though single readings scatter.
% is set by controls: 0 for no effect and ±100 for the full control effect; potency is the fitted concentration of half-maximal effect.

This assay can be described thus: Primary qHTS for inhibitors of nuclear receptor binding SET domain protein 2 (NSD2) in an isogenic RCH-ACV NSD2 p.E1099K mutant (9B) (AID 1645876). Note: nearly all actives have a fitted effect of over 70% in size. As to conditions: RCH-ACV (leukaemia line) NSD2 E1099K (9B) viability, CellTiter-Glo, 72 h; series mostly up to 44.9 µM; activity change, negative = viability loss: at the top concentration.
On to `CC1NC(=O)C(Cc2c[nH]c3ccccc23)NC1=O` (centres undefined), for which the “activity change, negative = viability loss” value is -4.42%.
Same read-out and setting: the result for `CC(O)C(O)/C=C/C=C/C(=O)O[C@@H]1C=C2COC(=O)[C@]2(O)[C@@]2(C)CCCC(C)(C)C12` (some centres undefined) reads -10.6% [at 17.3 µM]; that for `CC1=C(C)C(=O)OC(C(C)C2C(O)CC3C4C5OC5C5(O)CC(OC6OC(CO)C(O)C(O)C6O)CC(O)C5(C)C4CCC32C)C1` (centres undefined), -6.36% [at 17.3 µM].
Consider `N[C@H]1C[C@H]1c1ccc(-c2cccc(O)c2)cc1`, for which the “activity change, negative = viability loss” value was -26.1%.
Take `CC1CCC2C(C(=O)O)=CC3C(O)C(C)(C)CC123` (centres undefined): the “activity change, negative = viability loss” value was 4.71%.
Regarding `COc1cc2c(cc1O)CCN[C@]21CS[C@@H]2c3c(OC(C)=O)c(C)c4c(c3[C@H](COC1=O)N1[C@@H]2[C@H]2c3c(cc(C)c(OC)c3O)C[C@@H]([C@@H]1O)N2C)OCO4`, the Potency was 1.7 nM (active).
For the compound `CC1CCC2C(C)(C)C(O)CCC2(C)C12Cc1c(O)cc3c(c1O2)CN=C3N` (centres undefined), the “activity change, negative = viability loss” value was 2.98%.
As to `C[C@@H]1O[C@@H](O[C@@H]2[C@@H](O)[C@@H](O)[C@H](O[C@@H]3[C@@H](O)[C@@H](O[C@]4(CO)O[C@H](CO)[C@@H](O)[C@@H]4OC(=O)/C=C/c4ccc(O)cc4)O[C@H](CO)[C@H]3OC(=O)/C=C/c3ccc(O)cc3)O[C@H]2C)[C@H](O)[C@H](O)[C@H]1O`, the outcome was “inactive [at 9.23 µM]”.
In the case of `O=C(OCc1cccc(O)c1O[C@@H]1O[C@H](CO)[C@@H](O)[C@H](O)[C@H]1O)C1(O)C(=O)C2C=CC1C1C=CC(=O)C(O)(C(=O)OCc3cccc(O)c3O[C@@H]3O[C@H](CO)[C@@H](O)[C@H](O)[C@H]3O)C21` (some centres undefined), the activity change, negative = viability loss is -9.51% [at 9.23 µM].
